These results are taken from PubChem BioAssay (NCATS).

Results filed as inconclusive are left out. Entries that show only a call come without a potency. Values without a mark were called inactive. Activity calls are given as the source filed them. Calls follow the shape of the dose curve; as a rule, active = well fitted inhibition curve with a large enough effect; inconclusive = small, poorly fitted or top-dose-only effect; inactive = flat fitted curve, though single readings scatter.
Potency is read from the fitted curve at half-maximal effect.

The assay in a line: P-glycoprotein substrates identified in KB-8-5-11 adenocarcinoma cell line, qHTS therapeutic library screen (AID 1346987). Also: nearly all actives have a fitted effect of over 65% in size. The conditions noted are these: KB-8-5-11 (P-gp overexpressing) viability, CellTiter-Glo, 72 h; series mostly up to 44.5 µM. The method in brief:
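In this qHTS, P-gp-rich KB-8-5-11 cells received library compounds across a concentration range. Viability was quantified by luminescence after 72 h at 37 degree C.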
Background: qHTS replaces the single test concentration by a dilution series.
For `CCC(=O)OCC(=O)[C@@]1(OC(=O)CC)[C@H](C)C[C@H]2[C@@H]3CCC4=CC(=O)C=C[C@]4(C)[C@@]3(F)[C@@H](O)C[C@@]21C`, the Potency entry is “inactive”.
The same measure, in the same setting: the entry for `C[C@@]12C(=O)N(c3ccc(C(=O)Nc4cccc5cccnc45)cc3)C(=O)[C@@H]1[C@@H]1C=C[C@H]2C1` is “inactive”; for `CC(C)(O)C1CC(=O)C2(C)C(CCC3(C)C(c4ccoc4)OC(=O)C4OC432)C12CCC(=O)OC2` (centres undefined) it is “inactive”; for `Nc1nc2c(s1)CCN(Cc1ccc(Cl)cc1)CC2` it is “inactive”.
In the case of `O=C(NC[C@H]1CN(c2ccc(N3CCOCC3=O)cc2)C(=O)O1)c1ccc(Cl)s1`, the Potency entry was “inactive”.
Same read-out and setting: for `O=C(Nc1cccc(C(F)(F)F)c1)Nc1ccc(Br)cc1-c1nn[nH]n1` the value was “inactive”; for `Cc1cc2sc(NC(=O)Cc3ccccc3)nc2cc1Cl`, “inactive”.
The same measure, in the same setting: the figure for `Cc1cc(-c2ncc(-c3cccnc3)cc2/C=C/c2ccccc2)cnc1-c1cccnc1` is 10.3 µM (active); for `C=C(C)C(=O)O[C@H]1/C(C=O)=C\CC/C(CO)=C/[C@H]2OC(=O)C(=C)[C@@H]2[C@@H]1OC` it is “inactive”.
On the same count and under the same terms, for `Cn1ncc(Cl)c1-c1cc(C(=O)N[C@H](CN)Cc2cccc(F)c2)sc1Cl` the value was 18.4 µM (active).
In the case of `Cn1ccc(NC(=O)c2cc(Oc3ccc(C(=O)N4CCC4)c(F)c3)c3c(c2)OC(C)(C)C3)n1`, the Potency result is “inactive”.
Same read-out and setting: for `C=C1C(=O)OC2C3=C(C)C(=O)CC3C(C)CC(O)C12` (centres undefined) the value was “inactive”.
The same measure, in the same setting: for `O=C(NC1CCC1)c1ccc(C#Cc2cccc(F)c2)nc1` the value was “inactive”; for `CC(O)C(C)n1ncn(-c2ccc(N3CCN(c4ccc(OCC5COC(Cn6cncn6)(c6ccc(Cl)cc6Cl)O5)cc4)CC3)cc2)c1=O` (centres undefined), 14.6 µM (active).
`CC(C)c1cc(-c2ccc(F)c3ccccc23)nc(N)n1`: the Potency result is “inactive”.
Regarding `CC(=O)O[C@@H]1[C@@H](O)[C@H](O[C@@H]2[C@@H](O)[C@@H](O)[C@H](O[C@H]3[C@H](O[C@H]4[C@H](O[C@H]5CC[C@@]6(C)C(CC[C@]7(C)C6CC=C6[C@@H]8CC(C)(C)CC[C@]8(C(=O)O)CC[C@]67C)[C@]5(C)CO)O[C@H](CO)[C@@H](O)[C@@H]4O)OC[C@@H](O)[C@@H]3O)O[C@H]2C)OC[C@H]1O` (some centres undefined), the activity change, negative = cytotoxicity is 7.23% [at 9.29 µM].
For `NCCC[C@H](N)C(=O)O`, the Potency result is “inactive”.
Same read-out and setting: the entry for `Cc1c(N)nc(C(CC(N)=O)NCC(N)C(N)=O)nc1C(=O)NC(C(=O)NC(C)C(O)C(C)C(=O)NC(C(=O)NCCc1nc(-c2nc(C(=O)NCCCN[C@@H](C)c3ccccc3)cs2)cs1)C(C)O)C(O[C@@H]1O[C@@H](CO)[C@@H](O)[C@H](O)[C@@H]1O[C@H]1O[C@H](CO)[C@@H](O)[C@H](OC(N)=O)[C@@H]1O)c1cnc[nH]1` (some centres undefined) is “inactive”; for `C[C@@H]1CC[C@@]23CC[C@]4(C)[C@@](C=CC5[C@@]6(C)CC[C@H](O)C(C)(C)C6CC[C@]54C)(OC2=O)C3[C@H]1C` (some centres undefined) it is “inactive”; for `CCCCCCCCCCCCCCCC(=O)OC/C=C(C)/C=C/C=C(C)/C=C/C1=C(C)CCCC1(C)C` it is “inactive”.
Same read-out and setting: the entry for `COc1cc(NC(=O)c2cc(C3CC3)on2)c(OC)cc1Cl` is “inactive”; for `COc1cc(F)c(C(C)C)cc1-c1ccc(C(F)(F)F)cc1CN1C(=O)OC(c2cc(C(F)(F)F)cc(C(F)(F)F)c2)C1C` (centres undefined) it is “inactive”.
The same measure, in the same setting: for `C[C@@H]1CC[C@]2(C(=O)O)CC[C@]3(C)C(=CCC4[C@@]5(C)CC[C@H](O)[C@](C)(C(=O)O)C5CC[C@]43C)C2[C@]1(C)O` (some centres undefined) the value was “inactive”; for `O=C(O)c1cccc(/C=C2/C[C@@H]3[C@@H](/C=C/[C@@H](O)C4CCCCC4)[C@H](O)C[C@@H]3O2)c1`, “inactive”.
For the molecule `CC(=O)OC[C@]12[C@H](OC(C)=O)[C@H](OC(=O)c3ccccc3)[C@@H]3[C@@H](OC(C)=O)[C@]1(OC3(C)C)[C@H](C)C[C@H](OC(C)=O)[C@@H]2OC(=O)c1ccccc1`, the Potency result is “inactive”.
The same measure, in the same setting: the entry for `CNC(C)C(=O)NC(C(=O)N1CCCC1C(=O)Nc1snnc1-c1ccccc1)C1CCCCC1` (centres undefined) is “inactive”.
The same measure, in the same setting: for `CC(C)Oc1ccc(-c2cnc3c(-c4ccnc5ccccc45)cnn3c2)cc1` the value was “inactive”.
Same read-out and setting: the entry for `O=c1cc(NCCCN[C@@H]2CCOc3c(Br)cc(Br)cc32)[nH]c2ccsc12` is “inactive”; for `C[C@@H](O[C@H]1OCCN(Cc2nn(P(=O)(O)O)c(=O)[nH]2)[C@H]1c1ccc(F)cc1)c1cc(C(F)(F)F)cc(C(F)(F)F)c1` it is “inactive”.
Regarding `CN(C)Cc1ccccc1`, the Potency entry was “inactive”.
For the molecule `N#CC(CCCN1CCC(O)(c2ccc(Cl)cc2)CC1)(c1ccccc1)c1ccccc1`, the Potency is 20.6 µM (active).
The same measure, in the same setting: for `C/C(=C(/CCO)SSCC1CCCO1)N(C=O)Cc1cnc(C)nc1N` (centres undefined) the value was “inactive”.
Same read-out and setting: the figure for `N#Cc1ccnc(Nc2cc(C3CCN(C4COC4)CC3)cc(N3CCC(F)(F)C3)n2)c1` is 16.4 µM (active); for `Nc1ncnc2c1c(-c1ccc(Cl)cc1)nn2-c1cccc(-c2cnnn2Cc2cccc(-c3ccccc3)c2)c1` it is 16.4 µM (active).
For `O=C1C(c2[nH]c3ccc(S(=O)(=O)O)cc3c2O)=Nc2ccc(S(=O)(=O)O)cc21`, the Potency entry is “inactive”.
As for `CO[C@H]1C[C@H](O[C@H]2[C@H](C)O[C@@H](O[C@@H]3/C(C)=C/C[C@@H]4C[C@@H](C[C@]5(C=C[C@H](C)[C@@H](C6CCCCC6)O5)O4)OC(=O)[C@@H]4C=C(C)[C@@H](O)[C@H]5OC/C(=C\C=C\[C@@H]3C)[C@]54O)C[C@@H]2OC)O[C@@H](C)[C@@H]1O`, the Potency was 20.6 µM (active).
The same measure, in the same setting: the entry for `Cc1ccc(OC[C@H](O)[C@H](C)NC(C)C)c2c1CCC2` is “inactive”; for `CC(C)=CCC/C(C)=C/COCC1OC(n2ccc(=O)[nH]c2=O)C(O)C1O` (centres undefined) it is “inactive”.
On the same count and under the same terms, for `CO[C@H]1[C@@H](O)[C@H](N)[C@@H](O[C@H]2O[C@H]([C@H](C)N)CC[C@H]2N)[C@H](O)[C@@H]1N(C)C(=O)CN` the value was “inactive”.
